aSyn yeast inh – alpha-synuclein toxicity inhibition in yeast | 370,000 compounds, 0.14% hits | Potency, µM (titrated, usually from 46.1 µM), for the others: at the top dose growth rescue (activation), actives largely listed as activators | Yeast expressing alpha-synuclein, growth rescue, BacTiter-Glo, 24 h; further: % of control where 0% means no effect; nearly all actives have a fitted effect of over 65% in size
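Readout is rescue of growth in alpha-synuclein-expressing yeast, so inhibitors of toxicity appear as activators. Growth after 24 hr at 30 deg C in galactose medium is quantified by luminescence.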
Mito fusion act – blocks mitochondrial division or promotes mitochondrial fusion; S. cerevisiae fusion-defective mutant growth rescue, CellTiterGlo 48 h; Potency, µM (top dose mostly 46.1 µM), without a hit: at the top dose growth rescue (activation), actives largely listed as activators; 320,000 compounds, 0.23% hits; AID 485298; further: % of control where 0% means no effect; nearly all actives have a fitted effect of over 45% in size
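Luminescent cell viability in 1536-well qHTS format served as the measure of rescued growth in ts fusion-mutant S. cerevisiae cultured on non-fermentable YPEG for 48 hours at 37C.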
Abeta yeast res – restores growth of yeast expressing A-beta42 peptide; yeast expressing A-beta42, growth rescue, OD600, 48 h; response scale: 0% DMSO, 100% iron-clioquinol control; 410,000 compounds, 0.063% hits; Potency, µM (titrated, usually from 46.1 µM), hits mostly activators; further: nearly all actives have a fitted effect of over 55% in size
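Yeast A-beta toxicity model in growth medium with pinned compounds, 48 h at 30 C; growth read as absorbance at 600 nm. Normalized to FeCl3/clioquinol equimolar mix (positive) and DMSO (negative).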
TDP-43 yeast inh – inhibitors of TDP-43 toxicity in yeast; TDP-43 expressing yeast growth rescue, BacTiter-Glo, 24 h; Potency, µM (highest dose often 46.1 µM), inactives show top-dose growth rescue (activation), actives largely listed as activators; 410,000 compounds, 1.8% hits; further: % of control where 0% means no effect; nearly all actives have a fitted effect of over 50% in size
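In this qHTS, compounds that restore growth of yeast expressing TDP-43 appear as activators. Cells (OD600=0.02, galactose medium, raffinose-pregrown) are incubated with compound 24 hr at 30 deg C and growth is quantified by BacTiter-Glo.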
FUS yeast rescue – suppressors of FUS proteinopathy in yeast; S. cerevisiae FUS-expressing, growth rescue, OD600, 24 h; Potency, µM (top dose mostly 76.6 µM), hits mostly activators; 390,000 compounds, 0.24% hits;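 further: plate controls were DMSO vehicle for no effect and reference control for full effect; nearly all actives have a fitted effect of over 55% in size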
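Toxicity suppression screen in FUS-yeast. Cells induced with 2% galactose, starting OD 0.005, treated 24hr at 30C with compounds at multiple final concentrations; growth by OD600.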
Active calls of the source: *; i = inactive; u = inconclusive; x = not tested or not shown; ! = repeats disagree; [ ] = dose if it differs, or a comment. This is a sample that favours compounds with a hit; in the whole collection about 2.2% have one here. The call rests on the fitted dose curve; in most records, active means well fitted curve in the direction sought with a large enough effect; inconclusive means small, poorly fitted or top-dose-only effect, or another doubt; inactive means no such curve, though single readings can be large; an effect the other way counts as inactive or inconclusive. Potency means the concentration at half of the fitted maximal effect.

SMILES | aSyn yeast inh | Mito fusion act | Abeta yeast res | TDP-43 yeast inh | FUS yeast rescue
CCN(CC)c1ccc(CNCCCSc2nnnn2C)cc1 | x | x | i | 1%[9.22 µM] | i
COc1ccccc1N1CCN(C(=O)c2cnn(-c3ccc(F)cc3F)c2C2CCNCC2)CC1 | -7% | x | i | -10% | i
O=S(=O)(NCCc1csc(-c2ccc(F)cc2)n1)c1ccc(F)cc1F | x | x | u | 2.8µM* | i
COc1cccc(NC(=O)N2CCc3nc(Nc4cc(Cl)cc(Cl)c4)ncc3C2)c1 | u | x | u | 16µM* | 28µM*
O=[N+]([O-])c1cccc(/C=N\N=C2c3ccccc3-c3ccccc32)c1O | -8% | u | i | -33% | x
CCOc1ccccc1-n1c(SCC(=O)N2CCOCC2)nc2ccccc2c1=O | 0% | 4% | i | 2% | i
COc1ccc(/C(N)=N/OC(=O)c2cccs2)cc1 | -60% | 4% | i | 16µM* | i
CC(=O)N1CCc2c(sc3c2c(=O)n(CCc2ccccc2)c(=O)n3Cc2cccc(C)c2)C1 | x | x | i | 22µM* | i
O=C(NCCc1c[nH]c2ccccc12)OC1CC2CC1[C@H]1CCCCN1C2=O (stereo not given in full) | -2% | x | i | 21% | i
CC[C@@H](C)C(NC(=O)OC(C)(C)C)c1cn([C@@H](Cc2cc3ccccc3[nH]2)C(=O)N2CCN(C(=O)OC(C)(C)C)CC2)nn1 (stereo not given in full) | 11% | -3% | i | -3% | 14µM*
ClCc1nc2ccccc2c2ccccc12 | -1% | -29% | i | 14µM* | i
Cc1cc(=O)oc2cc(OCC(=O)Nc3c(C(C)C)cccc3C(C)C)ccc12 | x | x | i | u | i
Nc1c(Cl)cc(C2=NCCn3c2c2ccc(C(F)(F)F)cc2[n+]3[O-])cc1Cl | -4% | 19% | i | 13% | i
C=CCn1cnc2c(nnn2-c2cc(C)cc(C)c2)c1=O | 2% | -1% | i | 11µM* | i
CCc1ccc(-c2cc(C)no2)cc1S(=O)(=O)Nc1ccc(Cl)cc1 | x | x | i | 22µM* | u
Cc1ccccc1-c1nc(CS(=O)(=O)CC(=O)NCc2cccc(Cl)c2)c(C)o1 | x | x | i | -2% | i
COc1ccc(CNc2cc(-c3ccc(OC)cc3)nc3nncn23)cc1 | x | x | i | 14µM* | i
CC(C)C(=O)NC(c1ccc(Cl)cc1Cl)c1ccc2cccnc2c1O (stereo not given) | u | 5% | i | 25µM* | i
CCN1CCN(CCNC(=O)c2ccc3c(c2)N(Cc2cccc(Cl)c2)C(=O)c2ccccc2S3=O)CC1 (stereo not given) | -2% | -5% | i | -11% | i
CCc1cccc(Nc2ncnc3onc(-c4ccc(F)cc4)c23)c1 | x | x | i | u | i
Cc1cccc(N2C(=O)C(O)=C(C(=O)c3cccs3)C2c2ccc(C(C)C)cc2)n1 (stereo not given) | -27% | 10% | i | 28µM* | i
c1ccc(-n2ncc3c(NC4CCCC4)ncnc32)cc1 | x | x | i | u | i
O=C(COC(=O)c1cc(S(=O)(=O)N2CCCCC2)ccc1N1CCOCC1)c1ccccc1Cl | 3% | x | i | 19% | i
Oc1ccc(N=Nc2ccc3c(c2)OCCO3)c2cccnc12 | 20µM* | 0% | u | u | i
CCCCOc1ccc(CNC(=O)CN2CCSc3ccccc32)cc1 | u | x | u | 35µM* | u
SMILES | aSyn yeast inh | Mito fusion act | Abeta yeast res | TDP-43 yeast inh | FUS yeast rescue
Cc1ccc(-n2ncc3c(NC4CCCC4)ncnc32)cc1 | x | x | i | 1.3µM* | i
CCC(=O)c1ccc(OCC(=O)N(Cc2nnc(-c3ccccc3Cl)o2)C2CC2)cc1 | 4% | 15% | i | 21% | i
CC1=NNC(=O)/C1=C\c1cn(-c2ccccc2)nc1-c1ccc(Cl)cc1 | -26% | -16% | i | 10µM* | x
Cc1cc(-c2ccc(C)c(S(=O)(=O)NCc3ccc(Cl)cc3)c2)on1 | x | x | i | 32µM* | i
O=C(NC1CC(=O)N(c2ccc(Cl)cc2)C1)c1cccs1 (stereo not given) | x | x | i | 12% | i
COc1ccccc1CCNC(=O)c1ccc(Br)s1 | 12% | 3% | i | 14µM* | i
CCn1nc(C)c2c(-c3ccccc3)cc(=O)n(C(C)C(=O)NCCc3ccc(OC)c(OC)c3)c21 (stereo not given) | x | x | i | 16µM* | i
COC(=O)c1ccc2nc(-c3ccc(F)cc3)c(Cc3cccc(F)c3)n2c1 | 0% | x | i | 24% | i
CCCn1nc(C(=O)Nc2nc(-c3ccccn3)cs2)c2ccccc2c1=O | -6%[1.84 µM] | 5% | 10µM* | u | i
NC(=S)NN=Cc1nccc2ccccc12 | 20µM* | x | u | 21% | i
Cc1c(C(=O)OCC2CCCCC2)[nH]c2c1C(=O)CC(c1ccccc1Cl)C2 (stereo not given) | x | x | i | 12% | i
Cc1ccccc1Nc1nc2ccccc2s1 | -1% | 10% | i | 20µM* | x
COc1cccc2c1C(=O)/C(=C/c1ccc(N(C)C)cc1)C2 | -18% | x | x | x | x
CC(C)CC(=O)NC(=S)Nc1ccccc1N1CCCC1 | 10% | -4% | 7.1µM* | 23% | i
CCNc1nc(N)c(C(=O)c2ccc(Cl)s2)s1 | 9% | 1% | i | 13µM* | i
Cc1noc(C)c1NC(=O)N(C)C[C@@H]1OCc2ccccc2-c2c(n(C)c3ccccc23)C(=O)N([C@H](C)CO)C[C@H]1C | -2% | x | i | 0% | i
COc1cc(C(=O)OCC(=O)Nc2ccc3c(c2)OC(F)(F)O3)ccc1OCc1c(C)noc1C | 1% | 3% | i | 35µM* | i
Cc1cc(C)n(C(C)CC(=O)NCc2ccccc2C)n1 (stereo not given) | x | x | i | -10% | i
Cc1oc(-c2ccccc2Cl)nc1CSCC(=O)NC1CCCC1 | 3% | 7% | i | u | i
O=C(NCC1CCCO1)c1ccc(-c2ccccc2Cl)o1 (stereo not given) | 20% | -9% | i | 20µM* | i
Cc1nn(-c2ccccc2)c(N)c1N=Nc1ccccc1 | -14% | u | i | u | i
COc1ccc(-c2ccc(C(=O)N3CCOCC3)c3occc23)c(C)c1 | u | x | i | 10µM* | i
Cc1ccc2nc(N/N=C\c3ccc([N+](=O)[O-])o3)nc(-c3ccccc3)c2c1 | 16% | 0% | i | -3% | i
CCCCCCN1C[C@H](n2cc(COC(=O)c3ccccc3)nn2)[C@@H](O)C[C@@H]1c1ccc(C)cc1 | -14% | x | i | 35µM* | u
Cn1ccc2c(-c3ccc(C(=O)O)cc3)cc3c(c21)C1CCC3O1 (stereo not given) | 3% | x | i | 22µM* | i

Bioassay records (PubChem)
